Our source for the Inhibition values is ChEMBL document CHEMBL4513146, “CO-ADD screening of Karazin Kharkiv National University (Ukraine) compounds”.

Measured potencies and affinities stand elsewhere.

This assay has as its system Cryptococcus neoformans. Conditions: Concentration 32 ug.mL-1; ASSAY_TEST Inhibition of Fungal Growth; detection method Resazurin; Absorption (OD600-OD570); plate type 384well; NBS; CORNING #3640.
Turning to `O=C(Cn1nc2c(N3CCOCC3)nccn2c1=O)NCc1ccc(F)cc1`, the Inhibition is -8.56%.
As for `O=C(Cn1nc2c(Sc3cccc(F)c3)nccn2c1=O)Nc1ccc(Br)cc1`, the Inhibition is listed as -3.57%.
The same measure for `COc1ccccc1CNC(=O)Cn1nc2c(SCc3ccc(Cl)cc3)nccn2c1=O`: -6.8%.
Regarding `CCOC(=O)c1ccccc1NC(=O)Cn1nc2c(Oc3ccc(C)cc3)nccn2c1=O`, the Inhibition is -10.52%.
The same measure for `CC(C)n1c(=O)c2ccc(C(=O)NC3CCCC3)cc2n2c(=O)n(Cc3cccc(C(F)(F)F)c3)nc12`: -23.89%; for `C=Cc1ccc(CN(c2ccc(C(C)C)cc2)S(=O)(=O)c2cccn3cnnc23)cc1`: -17.09%.
Regarding `Cc1ccc(C)c(Cn2nc3n(CC(C)C)c(=O)c4sccc4n3c2=O)c1`, the Inhibition is reported as -8.63%.
The same measure for `CCOc1ccc(-n2ccn3c(SCC(=O)c4ccc(C)cc4C)nnc3c2=O)cc1`: -5.48%; for `Cc1cccc(C)c1NC(=O)CSc1nnc2c3cc(-c4ccccc4)nn3ccn12`: -6.46%.
The same measure for `Cc1cccc(NC(=O)Cn2nc3ccc(-c4ccc(C)c(C)c4)nn3c2=O)c1`: -12.34%; for `Cc1ccc(NC(=O)Cn2nc3ccc(SC4CCCCC4)nn3c2=O)cc1`: -17.59%; for `Cc1cc(C)cc(N(Cc2ccccc2F)S(=O)(=O)c2cccn3c(C)nnc23)c1`: -4.5%.
Regarding `Cc1nnc2ccc(S(=O)(=O)N(Cc3ccccc3F)c3cccc(Cl)c3)cn12`, the Inhibition is given as -11.57%.
Take `Cc1ccc(Sc2ccc3nn(CC(=O)Nc4ccc(Br)c(C)c4)c(=O)n3n2)cc1`: the Inhibition is -8.57%.
The same measure for `COc1ccc(Cl)cc1NC(=O)Cn1nc2c(Sc3ccc(C)cc3C)nccn2c1=O`: -21.72%; for `O=C(CSc1nnc2c3cc(-c4ccc(F)cc4)nn3ccn12)NCc1ccccc1`: -18.29%.
As to `CCOc1ccc(-n2ccn3c(SCC(=O)NCc4ccccc4Cl)nnc3c2=O)cc1`, the Inhibition is -15.06%.
With `CCc1ccc(N(Cc2ccccc2C)S(=O)(=O)c2cccn3c(CC)nnc23)cc1`, the Inhibition is -7.67%.
In the case of `O=C(Cn1nc2c(SC3CCCCC3)nccn2c1=O)Nc1ccc(F)c(Cl)c1`, the Inhibition is -24.22%.
The same measure for `Cc1ccc(N(Cc2ccccc2)S(=O)(=O)c2ccc3nncn3c2)cc1F`: -7.94%; for `COc1cc(OC)c(NC(=O)Cn2nc3c(Sc4cccc(C)c4)nccn3c2=O)cc1Cl`: -23.34%.
The same measure for `Cc1cccc(N(C)C(=O)Cn2nc3cc(C)nc(Nc4ccc(C)c(F)c4)n3c2=O)c1`: -1.47%.
The result for `Cc1cccc(C)c1NC(=O)CSc1nc2ccccc2n2c(C)nnc12` reads -4.49%; that for `COc1ccc(N2CCN(C(=O)Cn3nc4c(Sc5cccc(C)c5)nccn4c3=O)CC2)cc1`, -17.29%; that for `O=C(Cn1nc2c(SCc3ccccc3)nccn2c1=O)NC1CCCCC1`, -7.22%.
As for `CCc1ccc(Cn2c(=O)c3sccc3n3c(SCc4cccc(C(F)(F)F)c4)nnc23)cc1`, the Inhibition is recorded as -21.14%.
Turning to `COC(=O)c1sccc1NC(=O)Cn1nc2c(Oc3ccccc3)nc3ccccc3n2c1=O`, the Inhibition is -16.14%.
The same measure for `Cc1ccc(C)c(NC(=O)Cn2nc3ccc(-c4ccc(C)c(C)c4)nn3c2=O)c1`: -3.49%.
The same measure for `COc1ccc(-n2ccn3c(=O)n(Cc4ccccc4Cl)nc3c2=O)cc1Cl`: 0.74%; for `COC(=O)c1ccc(NC(=O)Cn2nc3ccc(S(=O)(=O)c4ccccc4)nn3c2=O)cc1`: -5.62%; for `COc1ccc(NC(=O)CSc2nnc3c(=O)n(-c4ccccc4)ccn23)cc1`: -4.81%.
The same measure for `COc1ccc(NC(=O)Cn2nc3nc(Nc4ccc(F)cc4)ccn3c2=O)cc1F`: -11.45%; for `CCc1nnc2ccc(S(=O)(=O)N(Cc3ccc(OC)c(F)c3)c3ccccc3)cn12`: -5.32%.
For `COc1ccc(CN(c2ccc(F)cc2)S(=O)(=O)c2cccn3cnnc23)cc1F`, the Inhibition was -9.79%.
The result for `Cc1ccc(Cl)cc1NC(=O)Cn1nc2c3c4c(sc3ncn2c1=O)CCCCC4` reads -31.5%.
The result for `COc1ccccc1CNC(=O)CSc1nnc2c3cc(-c4ccc(C)cc4)nn3ccn12` reads -12.39%; that for `COc1ccc(NC(=O)Cn2nc3ccc(SCc4ccc(Cl)cc4)nn3c2=O)cc1Cl`, -13.55%.
As for `O=C(Cn1nc2ccc(Sc3cccc(F)c3)nn2c1=O)Nc1ccc2c(c1)OCCO2`, the Inhibition is recorded as -8.22%.
The result for `Cc1ccc(CNC(=O)CSc2nnc3c(=O)n(-c4ccccc4)ccn23)cc1` reads -18.23%.
The same measure for `Cc1cc(C)c(NC(=O)Cn2nc3ccc(SC(C)(C)C)nn3c2=O)c(C)c1`: -25.26%.
